# Laboratory results published in PubChem BioAssay.
# Inconclusive results are not listed. Calls of active or inactive are those of the source. Unless noted, the limit is not given here; nearly all actives have AC50 up to about 26 µM.
# Assays:
# [1] = viability loss in pontine glioma line – cell-based, JHH-DIPG-1, MIPE4.0, CellTiter-Glo, qHTS, dose response (AID 1347062; cut-off not given, nearly all actives have AC50 up to about 27 µM;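 as to AC50: cells exposed to compound for two days before readout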); conditions: JHH-DIPG-1 viability, CellTiter-Glo ATP luminescence
# [2] = viability loss in pontine glioma line – cell-based, SU-DIPG-IV, MIPE4.0, CellTiter-Glo, qHTS, dose response (AID 1347063; cut-off not given, nearly all actives have AC50 up to about 30 µM;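 also: compound exposure lasted 48 hours before the viability readout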); conditions: CellTiter-Glo ATP luminescence
# [3] = viability loss in pontine glioma line – cell-based, SU-DIPG-XIII, MIPE5.0, CellTiter-Glo, qHTS, dose response (AID 1347064; cut-off not given, nearly all actives have AC50 up to about 23 µM;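 as to AC50: cells exposed to compound for 48 hours before the viability read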); conditions: CellTiter-Glo ATP luminescence
# [4] = viability loss in pontine glioma line – cell-based, SU-DIPG-XXV, MIPE5.0, CellTiter-Glo, qHTS, dose response (AID 1347065); conditions: CellTiter-Glo ATP luminescence;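 also: cells exposed to compound for 48 hours before ATP readout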
# [5] = growth inhibition of DIPG cells – cell-based, MIPE4.0 library, CellTiter-Glo luminescence, qHTS (AID 1347066; cut-off not given, nearly all actives have AC50 up to about 30 µM;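 also: cells exposed to compound for 48 hours before readout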); conditions: SU-DIPG-VI viability, CellTiter-Glo ATP luminescence
# [6] = JHH-DIPG-1 glioma cell viability, MIPE5.0 library, CellTiter-Glo luminescence, qHTS (AID 1347067); conditions: JHH-DIPG-1 glioma viability, CellTiter-Glo ATP luminescence;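 also: cells exposed to compound for 48 hours before readout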
# [7] = growth inhibition of DIPG cells – cell-based, MIPE5.0 library, qHTS (AID 1347068; cut-off not given, nearly all actives have IC50 up to about 30 µM); conditions: SU-DIPG-XXV viability
# [8] = biological target: Mitogen-activated protein kinase 7 (Homo sapiens) (UniProt Q13164); experiment: Gal4-ERK5 driven luciferase induction – cell-based, HTS, primary screen (AID 1508626;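 active = luciferase signal above three times the same-plate solvent-only control wells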;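 also: luciferase driven by Gal4-ERK5 fusion binding five Gal4 sites before minimal TATA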); conditions: HeLa Gal4-ERK5 transactivation, 18 h, at 5 µM, stronger effect = higher value
# [9] = galactose survival enhancers in mitochondrial complex I cybrids – cell-based, galactose medium, ATP luminescence, primary screen (AID 1645843;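 active = z-score of at least 1.8 in each of two replicates, scored against plate mean and spread of sample wells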;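 also: positive z means more ATP and so rescue of galactose-driven cybrid death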); conditions: complex I mutant cybrid cells, 72 h, stronger effect = higher value
# [10] = biological target: ATP-dependent translocase ABCB1 (Homo sapiens) (UniProt P08183); experiment: P-glycoprotein substrate transport blockade – cell-based (AID 377; in the data active = fluorescence slope change above about 50%); conditions: MDR1-expressing cells, fluorescent substrate accumulation slope; stronger effect = higher value; concentration not given here
# [11] = growth inhibition, single agents and combos, LFS_MB_1R, cell-based, cisplatin or BGB combos, synergistic combos for chromothripsis tumors (AID 1671452; in the data active = inhibition above about 80%;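 also: cells exposed for 96 hours before readout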); conditions: LFS_MB_1R medulloblastoma cells, stronger effect = higher value
# [12] = growth inhibition, single agents and combos, CRL2098, cell-based, BGB or cisplatin IC20 combos, synergistic combos for chromothripsis tumors (AID 1671454; in the data active = inhibition above about 80%;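 also: cells exposed for 96 h before readout; 0% = vehicle DMSO and 100% = killing by high DMSO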); conditions: CRL2098 osteosarcoma cells, drug combinations, stronger effect = higher value
# [13] = growth inhibition, single agents and combos, HD-MB03, cell-based, BGB or cisplatin IC20 combos, synergistic combos for chromothripsis tumors (AID 1671455; in the data active = inhibition above about 83%;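 also: 0% = vehicle DMSO and 100% = high DMSO as cytotoxic control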); conditions: HD-MB03 medulloblastoma cells, stronger effect = higher value
# [14] = growth inhibition, single agents and combos, UWB1.289, cell-based, BGB or cisplatin combos, synergistic combos for chromothripsis tumors (AID 1671456; in the data active = inhibition above about 80%;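 also: cells exposed to compound for four days; 0% = vehicle DMSO and 100% = killing by high DMSO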); conditions: UWB1.289 ovarian carcinoma cells, stronger effect = higher value
# [15] = growth inhibition, single agents and combos, LFS_MB_2R, cell-based, cisplatin combos, synergistic combos for chromothripsis tumors (AID 1671457; in the data active = inhibition above about 80%;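 also: cells exposed to compound for four days before readout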); conditions: LFS_MB_2R medulloblastoma cells, stronger effect = higher value
# [16] = UWB1.289_BRCA1 ovarian cancer growth, cell-based, BGB or cisplatin combinations (AID 1671459; in the data active = inhibition above about 80%); conditions: UWB1.289 BRCA1 ovarian carcinoma, drug combinations, stronger effect = higher value
# [17] = drug combination toxicity in non-malignant astrocytes – cell-based, BGB or cisplatin IC20 combos, cytotoxicity control for chromothriptic childhood tumor combination screen (AID 1671460; in the data active = inhibition above about 80%;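 also: cells exposed to compounds for 96 hours before viability readout; 0% = vehicle and 100% = killing control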); conditions: Human astrocytes, viability inhibition, drug combinations, at 0.5 µM, stronger effect = higher value
# [18] = BT084 cell growth, single and combined drugs, ICGC_MB145, cisplatin and BGB IC40 combos (AID 1671461; in the data active = inhibition above about 80%;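 also: cells exposed to drugs for 96 hours; 0% = vehicle DMSO and 100% = high DMSO full killing control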); conditions: BT084 medulloblastoma cells, drug combinations, stronger effect = higher value
# [19] = RCMB18 cell growth, single agent and combined, cisplatin and BGB IC40 combos (AID 1671462; in the data active = inhibition above about 80%;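 also: cells exposed to compound for four days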); conditions: RCMB18 medulloblastoma cells, stronger effect = higher value
# [20] = CRL1545 cell growth, single agent and combined, cisplatin and BGB IC20 combos (AID 1671464; in the data active = inhibition above about 80%;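 also: cells exposed to compound for 96 hours before readout; 0% = vehicle DMSO and 100% = high DMSO killing control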); conditions: CRL1545 osteosarcoma cells, stronger effect = higher value
# [21] = measured here: combination with cisplatin, at 0.5 µM
# [22] = measured here: combination with cisplatin, at 5 µM
# Sequence of ATP-dependent translocase ABCB1 (Homo sapiens) (P08183 whole entry, looked up): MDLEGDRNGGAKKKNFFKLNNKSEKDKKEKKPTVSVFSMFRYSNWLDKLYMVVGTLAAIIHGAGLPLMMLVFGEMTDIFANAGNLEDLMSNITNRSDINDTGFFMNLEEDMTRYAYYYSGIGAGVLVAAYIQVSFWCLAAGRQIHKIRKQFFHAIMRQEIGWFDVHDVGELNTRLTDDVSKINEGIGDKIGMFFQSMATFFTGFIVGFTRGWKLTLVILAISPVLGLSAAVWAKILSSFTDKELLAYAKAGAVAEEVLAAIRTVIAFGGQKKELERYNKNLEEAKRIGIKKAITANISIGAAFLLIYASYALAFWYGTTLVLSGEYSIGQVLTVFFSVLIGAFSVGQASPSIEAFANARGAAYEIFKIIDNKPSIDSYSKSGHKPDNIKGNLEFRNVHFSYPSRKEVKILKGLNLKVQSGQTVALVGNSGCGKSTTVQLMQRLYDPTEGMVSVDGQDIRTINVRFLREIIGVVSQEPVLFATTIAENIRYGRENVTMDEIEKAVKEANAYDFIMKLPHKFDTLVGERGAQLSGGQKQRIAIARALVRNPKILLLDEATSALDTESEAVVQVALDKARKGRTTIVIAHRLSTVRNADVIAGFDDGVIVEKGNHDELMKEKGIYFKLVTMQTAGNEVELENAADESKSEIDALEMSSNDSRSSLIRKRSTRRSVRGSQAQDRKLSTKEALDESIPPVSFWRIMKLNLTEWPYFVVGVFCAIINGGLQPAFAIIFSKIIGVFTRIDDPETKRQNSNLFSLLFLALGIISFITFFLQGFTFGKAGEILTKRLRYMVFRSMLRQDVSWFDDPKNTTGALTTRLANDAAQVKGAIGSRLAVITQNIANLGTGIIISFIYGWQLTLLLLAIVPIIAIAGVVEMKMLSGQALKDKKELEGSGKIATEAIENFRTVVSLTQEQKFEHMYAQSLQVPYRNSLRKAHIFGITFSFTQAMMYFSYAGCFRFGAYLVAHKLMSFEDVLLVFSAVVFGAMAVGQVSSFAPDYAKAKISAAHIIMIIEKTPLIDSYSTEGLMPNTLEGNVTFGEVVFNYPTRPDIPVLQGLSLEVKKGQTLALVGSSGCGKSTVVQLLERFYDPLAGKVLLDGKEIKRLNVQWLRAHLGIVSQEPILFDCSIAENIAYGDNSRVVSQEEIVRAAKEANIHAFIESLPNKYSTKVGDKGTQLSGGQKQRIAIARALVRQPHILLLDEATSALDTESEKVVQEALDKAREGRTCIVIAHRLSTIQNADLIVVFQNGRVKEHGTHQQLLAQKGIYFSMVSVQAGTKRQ
# Sequence of Mitogen-activated protein kinase 7 (Homo sapiens) (Q13164 whole entry, looked up, the tested form may be a part): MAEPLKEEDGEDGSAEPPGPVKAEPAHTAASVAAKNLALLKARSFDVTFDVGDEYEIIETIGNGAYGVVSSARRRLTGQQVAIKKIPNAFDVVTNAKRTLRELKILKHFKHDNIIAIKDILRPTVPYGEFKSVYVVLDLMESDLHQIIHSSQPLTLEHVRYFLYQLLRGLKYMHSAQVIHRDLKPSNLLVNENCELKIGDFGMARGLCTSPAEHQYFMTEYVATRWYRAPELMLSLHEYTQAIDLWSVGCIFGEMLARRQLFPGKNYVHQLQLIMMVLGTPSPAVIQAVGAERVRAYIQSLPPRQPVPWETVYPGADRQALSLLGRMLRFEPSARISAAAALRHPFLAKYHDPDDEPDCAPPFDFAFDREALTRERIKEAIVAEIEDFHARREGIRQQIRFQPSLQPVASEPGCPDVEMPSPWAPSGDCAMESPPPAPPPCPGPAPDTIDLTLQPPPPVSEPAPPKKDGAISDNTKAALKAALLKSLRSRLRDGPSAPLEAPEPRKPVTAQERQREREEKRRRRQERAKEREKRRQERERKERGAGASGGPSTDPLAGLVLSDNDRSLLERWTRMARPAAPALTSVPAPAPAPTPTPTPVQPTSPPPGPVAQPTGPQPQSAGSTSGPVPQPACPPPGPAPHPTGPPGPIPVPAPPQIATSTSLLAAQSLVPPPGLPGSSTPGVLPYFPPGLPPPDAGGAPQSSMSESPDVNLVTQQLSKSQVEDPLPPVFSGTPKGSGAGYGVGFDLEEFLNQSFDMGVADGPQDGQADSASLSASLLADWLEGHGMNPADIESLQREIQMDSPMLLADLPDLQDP
smiles,measurement,setting,value
CCCCCCCCCCCCCCCCCCCCCCO,outcome,[1],inactive
same,outcome,[2],inactive
same,outcome,[3],inactive
same,outcome,[4],inactive
same,outcome,[5],inactive
same,outcome,[6],inactive
same,outcome,[7],inactive
same,luciferase signal,[8],140 AU (inactive)
Cn1c(=O)c2c(ncn2CC2OCCO2)n(C)c1=O,outcome,[3],inactive
same,outcome,[4],inactive
same,outcome,[6],inactive
same,outcome,[7],inactive
same,z-score,[9],0.585 (inactive)
CN(C)CCN(Cc1ccc(Cl)cc1)c1ccccn1,fluorescence slope change,[10],92.6% (active)
same,outcome,[1],inactive
same,outcome,[5],inactive
CC(C)Cn1cnc2c(N)nc3ccccc3c21,AC50,[1],18.7 µM (active)
same,AC50,[2],20.9 µM (active)
same,outcome,[3],inactive
same,outcome,[5],inactive
same,outcome,[6],inactive
same,outcome,[7],inactive
same,z-score,[9],0.245 (inactive)
CNC1CCCN(c2c(F)cc3c(=O)c(C(=O)O)cn(C4CC4)c3c2OC)C1 (centres undefined),outcome,[1],inactive
same,outcome,[3],inactive
same,outcome,[4],inactive
same,outcome,[6],inactive
same,outcome,[7],inactive
same,inhibition,[11]; at 0.5 µM,-44.6% (inactive)
same,inhibition,"[11]; measured here: combination with BGB IC40, at 0.05 µM",-12.2%
same,inhibition,[11]; [21],-60.6%
same,inhibition,[11]; [22],-26%
same,inhibition,[12]; at 0.5 µM,-81.1% (inactive)
same,inhibition,"[12]; measured here: combination with BGB at IC20, at 0.5 µM",-82.3%
same,inhibition,"[12]; measured here: combination with cisplatin at IC20, at 0.5 µM",-105%
same,inhibition,[13]; at 0.5 µM,-11% (inactive)
same,inhibition,"[13]; measured here: combo with BGB at IC20, at 0.5 µM",-20.4%
same,inhibition,"[13]; measured here: combo with cisplatin at IC20, at 0.5 µM",-17.8%
same,inhibition,[14]; at 0.5 µM,-14.8% (inactive)
same,inhibition,"[14]; measured here: inhibition with BGB combination, at 0.05 µM",-34.6%
same,inhibition,"[14]; measured here: inhibition with cisplatin combination, at 0.05 µM",0.742%
same,inhibition,[15]; at 0.5 µM,-13.2% (inactive)
same,inhibition,[15]; [21],-14.1%
same,inhibition,[15]; [22],-12.8%
same,inhibition,"[16]; BGB combination, concentration series, at 5 µM",-8.91%
same,inhibition,[16]; at 0.5 µM,-19.1% (inactive)
same,inhibition,"[16]; cisplatin combination, concentration series, at 5 µM",-12.5%
same,inhibition,[17],2.51% (inactive)
same,inhibition,[17]; measured here: combo with BGB IC20,-0.992%
same,inhibition,[17]; measured here: combo with cisplatin IC20,-5.96%
same,inhibition,[18]; at 0.5 µM,-3.94% (inactive)
same,inhibition,"[18]; cisplatin combination, at 0.5 µM",-12.4%
same,inhibition,"[18]; cisplatin combination, at 5 µM",-20.7%
same,inhibition,"[18]; measured here: BGB IC40 combination 0.05 uM, at 0.05 µM",-4.46%
same,inhibition,"[18]; single agent, at 5 µM",-9.28%
same,inhibition,[19]; at 0.5 µM,-11% (inactive)
same,inhibition,"[19]; cisplatin combo, at 5 µM",-11%
same,inhibition,"[19]; measured here: BGB IC40 combination, at 0.05 µM",-0.266%
same,inhibition,[19]; [21],-4.57%
same,inhibition,"[19]; single agent, at 5 µM",-28%
same,inhibition,[20]; at 0.5 µM,-47.5% (inactive)
same,inhibition,"[20]; measured here: with BGB IC20 combination, at 0.5 µM",-52.5%
same,inhibition,"[20]; measured here: with cisplatin IC20 combination, at 0.5 µM",-45%
same,inhibition,"[20]; single agent, at 0.05 µM",2.8%
same,inhibition,"[20]; single agent, at 5 µM",-16.1%
Cc1nc(Nc2ncc(C(=O)Nc3c(C)cccc3Cl)s2)cc(N2CCN(CCO)CC2)n1,AC50,[1],16.6 µM (active)
same,AC50,[2],16.6 µM (active)
same,AC50,[3],14.8 µM (active)
same,AC50,[4],14.8 µM (active)
same,outcome,[5],inactive
same,AC50,[6],7.42 µM (active)
NC(N)=NC(N)=NCCc1ccccc1,fluorescence slope change,[10],100% (active)
same,outcome,[1],inactive
same,outcome,[2],inactive
same,outcome,[3],inactive
same,outcome,[4],inactive
same,outcome,[5],inactive
same,outcome,[6],inactive
same,outcome,[7],inactive
same,luciferase signal,[8],40 AU (inactive)
same,z-score,[9],-2.58 (inactive)
C#CCN(C)CCCOc1ccc(Cl)cc1Cl,z-score,[9],-0.39 (inactive)
COc1ccc2[nH]c(S(=O)Cc3ncc(C)c(OC)c3C)nc2n1 (centres undefined),outcome,[7],inactive
same,z-score,[9],0.825 (inactive)
